Screens (PubChem BioAssay)
Pf growth 96h: P. falciparum growth inhibition at 96 hour, primary screen for plastid delayed-death inhibitors; P. falciparum luciferase reporter growth, 96 h; Potency, µM (titrated, usually from 28.7 µM), for inactives: top-dose activity change, negative = inhibition, usual class: inhibitors; 320,000 tested, 6.9% active; note: % is set by controls: 0 for no effect and ±100 for the full control effect
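Parasite growth measured via integrated firefly luciferase reporter in P. falciparum. Infected erythrocytes at 2% hematocrit, 0.05% parasitemia final were treated 96 hours at 37 C under 5% CO2, and luminescence was read.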
Pf growth 48h: P. falciparum growth inhibition at 48 hours (one generation); 310,000 tested, 5.9% active; Potency, µM (highest dose often 28.7 µM), without a hit: at the top dose activity change, negative = inhibition, usual class: inhibitors; P. falciparum luciferase growth in erythrocytes, 48 h; note: % is set by controls: 0 for no effect and ±100 for the full control effect
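Luminescence readout; reporter = integrated firefly luciferase in P. falciparum. RBC culture at 2% hematocrit, 0.1% parasitemia final, 37 C/5% CO2; decreased signal taken as growth inhibition.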
NS1 function inh: blocks influenza NS1 protein function | Potency, µM (titrated, usually from 46.1 µM), inactives show top-dose activity, positive = more growth | 270,000 tested, 0.4% active | AID 2326; calls by dose curve; note: actives are rising curves; nearly all actives have a fitted effect of over 50% in size
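Compounds were scored for reversing the slow growth caused by influenza A NS1 in S. cerevisiae, measured by optical density at 600 nm. Assay medium contained 2% galactose at pH 6.0; NS1-free yeast of the same strain were the positive control.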
Vaccinia Venus: inhibitors of vaccinia virus (Venus reporter) | Vaccinia virus Venus reporter expression, fluorescence | Potency, µM (top dose mostly 36.5 µM), without a hit: at the highest dose activity change, negative = inhibition, actives largely listed as inhibitors | 330,000 tested, 0.46% active | AID 720580; calls by dose curve; tested in A549 cells; note: % is set by controls: 0 for no effect and ±100 for the full control effect; nearly all actives have a fitted effect of over 30% in size
VACV mCherry inh: vaccinia inhibition (mCherry reporter); 310,000 tested, 0.63% active; Potency, µM (doses to about 36.5 µM), for inactives: at the top dose activity change, negative = inhibition, hits mostly inhibitors; Vaccinia virus mCherry reporter infection, fluorescence; calls by dose curve; tested in A549 cells; note: % is set by controls: 0 for no effect and ±100 for the full control effect; nearly all actives have a fitted effect of over 35% in size
HCV inhibitor: blocks hepatitis C virus | Potency, µM (titrated, usually from 41.8 µM), without a hit: top-dose activity change, negative = inhibition, usual class: inhibitors | AID 651820 | Huh7.5.1 HCVcc-Cre infection, luciferase reporter, 44 h | 340,000 tested, 3.4% active; note: % is set by controls: 0 for no effect and ±100 for the full control effect
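Antiviral activity was scored by luciferase reporter output from cells infected with HCVcc-Cre (~0.5 moi) in presence of compound, 44 h infection period, cells seeded 1,000/well 4 h prior.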
Active calls of the source: *; i = inactive; u = inconclusive; x = no result given; [ ] = dose if it differs, or a comment. In the library only some 11% were active in any assay of this set; here they are far more common. Unless noted, calls come from the whole dose curve; as a rule, active = well fitted inhibition curve with a large enough effect; inconclusive = small, poorly fitted or top-dose-only effect, or another doubt; inactive = no such curve, though single readings can be large or run the other way. Potency is the fitted concentration of half-maximal effect.

SMILES	Pf growth 96h	Pf growth 48h	NS1 function inh	Vaccinia Venus	VACV mCherry inh	HCV inhibitor
CCCC(=O)NCCc1nc2ccccc2n1Cc1c(F)cccc1Cl	x	x	x	3%	-12%	x
CC(C)N(C(=S)Nc1cc(S(=O)(=O)N2CCOCC2)ccc1Cl)c1ccccc1	-17%	1%	9%	-1%	-17%	3%
Cc1cc(NC(=O)c2ccc3nc(-c4ccccc4)c(-c4ccccc4)nc3c2)no1	4.7µM*	5.2µM*	-14%	-21%	-9%	-1%
Cc1cc(Nc2ccccc2)nn1C(=O)c1ccc([N+](=O)[O-])cc1	9.3µM*	2%	7%	-17%	-1%[1.46 µM]	u
Cn1cc(CN2CCC(C(=O)Nc3ccc(Oc4ccccc4F)cc3)CC2)cn1	u	-15%	5%	x	x	11µM*
Clc1cccc(Nc2nc(-c3cccnc3)cs2)c1	36%	u	-53%	x	x	2.8µM*
Cc1cc(C)c2cc(CN(CC3CCCO3)C(=S)NCc3ccco3)c(=O)[nH]c2c1 (configuration not stated)	u	u	6%	-30%	u	u
COc1ccccc1NC1=C(Cl)C(=O)N(c2ccccc2)C1=O	-17%	21%	-3%	-3%	i	19%
C#CCOCCOCCOCCNc1nc(N2CCN(C(=O)CCCCCCCCCCNC(=O)[C@H]([C@@H](C)CC)n3cc(CCCCN=C(N)N)nn3)CC2)nc(N2CCN(C(=O)CCCCCCCCCCNC(=O)[C@H]([C@@H](C)CC)n3cc(CCCCN=C(N)N)nn3)CC2)n1	4.1µM*	3.7µM*	x	x	x	u
Cc1[nH]c2ccccc2c1/C=N/O	0%	13%	9%	x	x	4%
Cc1nn(Cc2ccc(C(=O)NC(C)(C)C)o2)c(C)c1Br	-13%	u	-32%	u	x	u
CCN1CCN(c2oc(-c3ccc(COc4ccc(OC)cc4)o3)nc2C#N)CC1	x	x	x	-4%	-2%	x
CC(=O)NC(c1ccccc1)c1nc(-c2ccc(S(C)(=O)=O)cc2)cs1 (configuration not stated)	x	x	x	-10%	7%	x
Oc1cccc(Nc2cc(-c3ccccc3)ncn2)c1	x	x	x	-16%	-16%	x
Cc1nnc(N2CCC(C(=O)NCCc3ccccc3Cl)CC2)c2nn(-c3ccccc3)c(C)c12	x	x	x	u	28µM*	x
CCN1CCC[C@H]1CNC(=O)c1c(OC)ccc(Br)c1OC	u	10%	x	-8%	-18%	-14%
CCCC(=O)N(CCN1CCOCC1)c1nc2cc(C)c(C)cc2s1	88%	149%	-21%	-11%	i	7%
Fc1ccc(CNc2nc(-c3cccnc3)nc3ccccc23)cc1	u	12µM*	-38%	-5%	-9%	11µM*
CC(C)Cc1nc(C#N)c(N2CCC(C(N)=O)CC2)o1	u	-12%	-4%	-13%	-14%	3%
CCOC(=O)C1(CCOc2ccccc2)CCN(Cc2ccc(OC)cc2)CC1	x	x	x	x	x	13µM*
Cn1c(C(=O)NCCCN2CCOCC2)cc2c(=O)n(C)c3ccccc3c21	-94%	x	u	-7%	-1%	-23%
CCN(CC)c1ccc(/C=N/NC(=O)C(O)c2ccccc2)cc1 (configuration not stated)	-19%	-9%	-5%	-8%	-1%	-26%
Cc1ccc2occ(CC(=O)N(Cc3ccc(C(C)C)cc3)C3CCS(=O)(=O)C3)c2c1 (configuration not stated)	x	x	x	-16%	-10%	x
O=C1Nc2cc(C(=O)N3CCC4(CC3)OCCO4)ccc2S/C1=C\c1ccccc1	28%	u	15%	-12%	-23%	u
CCCCCCCCNS(=O)(=O)CCNCCc1ccccc1	x	x	x	u	-19%	16%
SMILES	Pf growth 96h	Pf growth 48h	NS1 function inh	Vaccinia Venus	VACV mCherry inh	HCV inhibitor
COc1cccc(C2C(C#N)=C(N)OC(C(C)(C)C)=C2C#N)c1 (configuration not stated)	u	-11%	-13%	-9%	-16%	19%
COc1cc(N)c(Cl)cc1C(=O)OCCN1CCCCC1	x	x	5%	x	x	x
O=C(CNC(=O)c1cccc(Br)c1)N/N=C/c1cn[nH]c1-c1ccccc1	u	10%	6%	-21%	i	2%
CC(CN1CCCCC1)C(=O)NNC(=O)C12CC3CC(CC(C3)C1)C2 (configuration not stated)	12µM*	30%	x	-12%	-11%	7%
Cc1ccccc1OCC(O)Cn1c2ccccc2c2ccccc21 (configuration not stated)	12µM*	8.3µM*	-94%	-24%	-25%	7.9µM*
CCc1ccccc1N(CC(=O)N1CCCC1)S(C)(=O)=O	10µM*	-2%	-13%	x	x	17%
COc1ccccc1OCCNC(=O)c1cc(C2CC2)nc2c1cnn2C(C)C	10µM*	u	x	-25%	-29%	1.3µM*
Cc1ccc(C(C)C)c(OCc2ccc(C(=O)N/N=C/c3ccc(O)cc3O)cc2)c1	u	2.6µM*	-12%	u	1.6µM*	3.2µM*
CCCC(C(=O)NC1CCCC1)N(Cc1ccc2c(c1)OCO2)C(=O)c1snc(C(N)=O)c1N (configuration not stated)	9.3µM*	x	8%	-12%	-8%	-14%
Nc1nc(SCc2ccc([N+](=O)[O-])cc2)nc2nc3c(cc12)CCCC3	1.5µM*	u	24%	-27%	-12%	u
COc1ccccc1C(=O)N/C(=N/c1nc(C)cc(C)n1)Nc1ccccc1	7%	0%	-7%	-9%	-14%	8.9µM*
CCOC(=O)C1(C)C=C(Nc2ccc(OC)cc2)C(=O)N1c1ccc(OC)cc1 (configuration not stated)	19%	-9%	4%	-11%	-13%	6%
CN1CCN(CCC=C2c3ccccc3Sc3ccc(S(=O)(=O)N(C)C)cc32)CC1	11µM*	12µM*	x	u	-14%	u
COCCNC(=O)C(c1cccc(OC)c1)N(Cc1cccs1)C(=O)Cn1nnc2ccccc21 (configuration not stated)	33%	-25%	-6%	-6%	-18%	3%
Cc1cc(C)c(C(=O)NCC(=O)c2ccccc2)c(C)c1	x	x	x	-7%	-13%	-1%
Cc1nn(-c2ccccc2)c(Cl)c1/C=C1\C(=O)N(C)C(=S)N1C	13µM*	u	x	x	x	u
COc1ccc2c(/C=C/c3cc[n+](C)cc3)c[nH]c2c1	0.52µM*	1.2µM*	-3%	13%	u	u
Cc1ccc(S(=O)(=O)NCCC(=O)OC(C)C(=O)NC2CC2)cc1 (configuration not stated)	2%	2%	x	-18%	-9%	12%
CCOC(=O)C1CCCN(S(=O)(=O)c2ccc(Cl)nc2)C1 (configuration not stated)	7%	u	x	u	14µM*	11%
COc1ccc(NC(NC(=O)c2ccc(OC)cc2)C(Cl)(Cl)Cl)cc1 (configuration not stated)	4.1µM*	u	-2%	-18%	-24%	u
CC(=O)Nc1sc2c(c1C(c1ccncc1)N1CCOCC1)CCCC2 (configuration not stated)	8.3µM*	4.7µM*	x	-6%	-11%	-8%
